# TGFb SMAD3 inh: qHTS for Inhibitors of TGF-b; HepG2 CAGA-GFP TGF-b/SMAD3 reporter, GFP fluorescence, 18 h; TGF-beta stimulated, 500 pg/mL final; Potency, µM (series often up to 46.1 µM), for inactives: top-dose activity, negative = inhibition, hits mostly inhibitors; 410,000 tested, 1.2% active; AID 588855, 2011; further: on the % scale 0 is the no-effect control and ±100 the full control effect; nearly all actives have a fitted effect of over 65% in size
#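 First, reporter cells (HEPG2 CAGA-GFP) rested 2 h at 37 degrees C. Next, compounds were pinned in and TGF-beta added to 500 pg/mL final. After 18 h, GFP was imaged per cell and summed per well.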
# HT1080NT lethal: qHTS for induction of synthetic lethality in tumor cells producing 2HG: qHTS for the HT-1080-NT fibrosarcoma cell line | HT-1080-NT fibrosarcoma viability, CellTiter-Glo ATP luminescence, 48 h | AID 686970, 2013 | 360,000 tested, 1.6% active | Potency, µM (highest dose often 46.1 µM), without a hit: at the top dose activity, negative = less viability, actives largely listed as cytotoxic;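 further: NT is the 2HG producing partner of a matched IDH1 knockdown line; 0% = DMSO-treated cells and -100% = media-only wells without cells; nearly all actives have a fitted effect of over 55% in size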
#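 Luminescent CellTiter-Glo readout after 48 hours of compound exposure at 37 degrees C defined viability of HT-1080-NT cells. Activity was normalized to DMSO wells and cell-free media wells; concentration-response curves were fitted and assigned curve classes.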
# TDP1 cell CPT: qHTS for Inhibitors of human tyrosyl-DNA phosphodiesterase 1 (TDP1): qHTS in cells in presence of CPT; chicken DT40 Tdp1-/-;hTDP1 cells + 20 nM CPT, ATP luminescence, 48 h; Potency, µM (series often up to 46.2 µM), inactives show at the top dose activity change, negative = growth inhibition, usual class: inhibitors; 420,000 tested, 12% active; AID 686979, 2013; further: on the % scale 0 is the no-effect control and ±100 the full control effect; nearly all actives have a fitted effect of over 55% in size
#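 Chicken DT40 Tdp1-/- cells stably complemented with human TDP1 were seeded at 400 cells/well in medium containing 20 nM camptothecin, exposed to pin-transferred compounds, and grown at 37 °C for at least 48 hr. Viability was read as ATP luminescence.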
# HT1080 IDH1KD tx: qHTS for induction of synthetic lethality in tumor cells producing 2HG: qHTS for the HT-1080-IDH1KD cell line. AID 686971, 2013. 360,000 tested, 2% active. HT-1080 IDH1 knockdown viability, ATP luminescence, 48 h. Potency, µM (doses to about 46.1 µM), for the others: at the top dose activity, negative = toxicity, usual class: cytotoxic;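 further: 0% = DMSO wells and -100% = cell-free medium wells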
#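 Cytotoxicity counter-line: IDH1KD HT-1080, 48 h, CellTiter-Glo. Curves classed by r2, magnitude and activity.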
# HepG2 tox-1: qHTS for Inhibitors of TGF-b: Cytotox Counterscreen. Potency, µM (doses to about 46.1 µM), inactives show at the top dose activity change, negative = cytotoxicity, usual class: cytotoxic. HepG2 CAGA-GFP viability, ATP luminescence, 18 h. 410,000 tested, 0.76% active
#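 HepG2 CAGA-GFP cells (1000/well, DMEM with 1% FBS) received compound, then TGF-beta at 500 pg/mL final, and were incubated 18 hours at 37 degrees C. Viability was read by CellTiter-Glo luminescence. Media-only wells were set as complete cell-killing and DMSO as no toxicity.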
# TDP1 cell noCPT: qHTS for Inhibitors of human tyrosyl-DNA phosphodiesterase 1 (TDP1): qHTS in cells in absence of CPT; DT40 Tdp1-/- hTDP1 cells, no CPT, ATP luminescence, 48 h; Potency, µM (titrated, usually from 46.2 µM), without a hit: at the highest dose activity change, negative = growth inhibition, most hits filed as inhibitors; 420,000 tested, 15% active; AID 686978, 2013; further: on the % scale 0 is the no-effect control and ±100 the full control effect; nearly all actives have a fitted effect of over 55% in size
#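 Compound effects on proliferation are scored in DT40 Tdp1-/-;hTDP1 cells in the absence of CPT. ATP levels (CellTiter-Glo luminescence) are recorded after a ≥48 hr, 37 °C incubation.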
# TGFb confirm: qHTS for Inhibitors of TGF-b: Confirmation of Cherry Picks. shares compounds with TGFb SMAD3 inh. HepG2 CAGA-GFP TGF-b reporter, GFP fluorescence, 18 h; cells stimulated with TGF-beta, 500 pg/mL. Potency, µM (series often up to 46.1 µM), for inactives: top-dose activity, negative = inhibition, hits mostly inhibitors. 1,600 tested, 63% active; further: on the % scale 0 is the no-effect control and ±100 the full control effect; nearly all actives have a fitted effect of over 65% in size
# HepG2 tox-2: qHTS for Inhibitors of TGF-b: Cytotox Counterscreen for Cherry Picks; shares compounds with TGFb SMAD3 inh; HepG2 CAGA-GFP viability, ATP luminescence, 18 h; cells stimulated with TGF-beta, 500 pg/mL; Potency, µM (titrated, usually from 46.1 µM), for inactives: top-dose activity, negative = cytotoxicity, actives largely listed as inhibitors; 1,600 tested, 27% active; AID 720535, 2013; further: on the % scale 0 is the no-effect control and ±100 the full control effect; nearly all actives have a fitted effect of over 70% in size
# TGFb CCL64 inh: qHTS for Inhibitors of TGF-b: CCL64 Cells Orthogonal Assay for Cherry Picks | CCL64 CAGA-GFP reporter, TGF-b stimulated, GFP fluorescence, 18 h | shares compounds with TGFb SMAD3 inh | Potency, µM (doses to about 46.1 µM), for inactives: at the top dose activity, negative = inhibition, usual class: inhibitors | 1,600 tested, 41% active | AID 720536, 2013; further: nearly all actives have a fitted effect of over 65% in size
# COP TGFb inh: qHTS for Inhibitors of TGF-b: Hit Validation in HepG2 Cells using COP promoter; shares compounds with TGFb SMAD3 inh; Potency, µM (doses to about 46.1 µM), for inactives: at the highest dose activity, negative = inhibition, actives largely listed as inhibitors; 1,600 tested, 3% active; HepG2 COP-GFP TGF-b reporter, GFP fluorescence, 18 h; cells stimulated by added recombinant TGF-beta; AID 720537, 2013; further: nearly all actives have a fitted effect of over 70% in size
# Numbers without * were called inactive; ? = inconclusive; / = no result shown. In the library only some 17% were active in any assay of this set; here they are far more common. The call rests on the fitted dose curve; in most records, active means well fitted curve in the direction sought with a large enough effect; inconclusive means small, poorly fitted or top-dose-only effect, or another doubt; inactive means no such curve, though single readings can be large; an effect the other way counts as inactive or inconclusive. Potency means the concentration at half of the fitted maximal effect.
SMILES,TGFb SMAD3 inh,HT1080NT lethal,TDP1 cell CPT,HT1080 IDH1KD tx,HepG2 tox-1,TDP1 cell noCPT,TGFb confirm,HepG2 tox-2,TGFb CCL64 inh,COP TGFb inh
COc1ccc(N2CCc3c(C)nc4c(OC)cccc4c32)cc1,11µM*,3.7µM*,4.6µM*,3.3µM*,-13%,2.9µM*,15µM*,?,26µM*,16%
Cc1ccc(S(=O)(=O)N2CCC(CN3C(=O)c4cccc5cccc(c45)C3=O)CC2)cc1,-3%,6%,?,3%,-21%,?,/,/,/,/
Cc1c(C)n2c(SCC(=O)NCc3ccc4c(c3)OCO4)nnc2[nH]c1=O,24%,0%,11%,1%,-2%,17%,/,/,/,/
CCOC(=O)c1c(C)oc2c1c(C=NCc1ccccn1)c(O)c1ccccc12,?,-5%,0.92µM*,-13%,-6%,1.2µM*,?,?,18µM*,29%
OC(c1ccc(F)cc1)c1ncc(-c2cccc3ccccc23)[nH]1 (stereo unspecified),-14%,-25%,?,-5%,-24%,?,/,/,/,/
CSc1cccc(NC(=O)CCCOc2ccc(Cl)cc2C)c1,13µM*,?,18µM*,?,-19%,?,21µM*,-21%,16%,-16%
CCN1CCN(S(=O)(=O)c2ccc(Cl)c(C(=O)NC(C)(C)C)c2)CC1,11%,-1%,-18%,5%,-5%,1%,/,/,/,/
CCCC(=O)NC(c1ccccc1Cl)c1c(O)ccc2ccccc12 (stereo unspecified),0%,-14%,?,-18%,-23%,?,/,/,/,/
COc1ccc(CCNC(=O)CNS(=O)(=O)c2ccc(Cl)cc2)cc1,?,8%,-5%,3%,-7%,?,-5%,4%,2%,-16%
Cn1c(/C=C/c2ccc([N+](=O)[O-])o2)nc2ccccc2c1=O,2.2µM*,?,0.26µM*,?,-41%,0.26µM*,?,6.5µM*,5.2µM*,?
C[N+](C)(C)CC(O)CC(=O)[O-] (stereo unspecified),/,/,-22%,/,/,-11%,/,/,/,/
COc1ccc(CN2CCN(c3ncnc4scc(-c5ccc(F)cc5)c34)CC2)cc1,11µM*,23%,16µM*,21%,-26%,21µM*,21µM*,?,?,41%
COc1cc(OC)cc(C(=O)N[C@H](C(=O)Nc2nc(-c3ccc(OC)c(OC)c3)cs2)C(C)C)c1,13µM*,?,18µM*,-1%,-16%,13µM*,15µM*,-7%,-18%,23%
CCC1CN(C(=O)N2CCC(C(=O)NCCN(CC)CC)CC2)c2ccccc2O1 (stereo unspecified),0%,/,7%,/,-7%,4%,/,/,/,/
OCc1ccc(O)c2ncccc12,13µM*,?,5.2µM*,?,-18%,5.2µM*,6.5µM*,?,?,15%
CC(=O)N/C(=C\c1ccccc1)C(=O)OC(C)C(=O)Nc1ccccc1F (stereo unspecified),2%,1%,-3%,0%,8%,-9%,/,/,/,/
C=C(C(=O)c1ccccc1)C(CC(=O)c1ccccc1)c1ccccc1 (stereo unspecified),13µM*,?,4.6µM*,12µM*,4%,4.6µM*,9.2µM*,10µM*,9.2µM*,-17%
CCN(CC)CCN(Cc1cc2cc3c(cc2[nH]c1=O)OCCO3)C(=O)NC1CCCCC1,-12%,-13%,?,2%,-23%,?,/,/,/,/
C(=NN=Cc1c[nH]c2ccccc12)c1c[nH]c2ccccc12,?,-1%,2%,-1%,-24%,?,/,/,/,/
O=C(c1ccc(Cl)c(Cl)c1)N1CCC(=O)N(C(COCc2ccc(Cl)cc2)Cc2ccccc2)CC1 (stereo unspecified),10µM*,-16%,?,?,-28%,16µM*,21µM*,?,?,18%
Fc1ccc(N2CCN(Cc3ccccn3)CC2)cc1,-4%,?,-1%,11%,-7%,12%,/,/,/,/
CC(=O)c1cccc(NC(=O)/C=C/c2ccc([N+](=O)[O-])s2)c1,7.1µM*,?,1.3µM*,?,-57%,1.5µM*,4.1µM*,12µM*,2.1µM*,-2%
Cc1cc(OCCCC(=O)Nc2cccc(-n3cnnn3)c2)ccc1Cl,13µM*,-1%,?,1%,-16%,12µM*,?,?,-3%,65%
N#Cc1cc(C(=O)c2cc(Cl)ccc2O)cn(-c2ccccc2)c1=O,11%,-1%,19%,-2%,4%,1%,/,/,/,/
O=[N+]([O-])c1ccc2[nH]c(O)c(N=NC3CCS(=O)(=O)C3)c2c1 (stereo unspecified),-10%,-7%,33%,-8%,-20%,14%,/,/,/,/
CN(C)CCC(=O)C(Cc1ccccc1)c1ccccc1 (stereo unspecified),7.9µM*,-39%,5.2µM*,?,20µM*,4.6µM*,4.1µM*,15µM*,10µM*,?
